# High-throughput results deposited in PubChem BioAssay by National Center for Advancing Translational Sciences (NCATS).
# D3 ag = activates the human D3 dopamine receptor | P35462 | D3R DiscoveRx beta-arrestin cells, luminescence, 90 min | max activation, % | 410,000 tested, 0.58% active | AID 652048; in the data active = max activation above about 30%; also: 0% is about no effect
#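 Agonist-mode cell screen: cells plated at 1500/well and incubated overnight at 37 °C, then exposed to library compounds for 90 min at 37 °C. Detection reagent was added for 30–60 min at room temperature, and luminescence was read.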
# D1 potentiator = human D1 dopamine receptor positive modulation | potentiation, % at 10 µM | HEK293 TREx D1 cells, calcium flux, dopamine EC20 potentiation | 360,000 tested, 0.036% active | AID 504651 | P21728; in the data active = potentiation above about 30%; also: 0% is about no effect
# Target sequence (P21728 whole entry, looked up): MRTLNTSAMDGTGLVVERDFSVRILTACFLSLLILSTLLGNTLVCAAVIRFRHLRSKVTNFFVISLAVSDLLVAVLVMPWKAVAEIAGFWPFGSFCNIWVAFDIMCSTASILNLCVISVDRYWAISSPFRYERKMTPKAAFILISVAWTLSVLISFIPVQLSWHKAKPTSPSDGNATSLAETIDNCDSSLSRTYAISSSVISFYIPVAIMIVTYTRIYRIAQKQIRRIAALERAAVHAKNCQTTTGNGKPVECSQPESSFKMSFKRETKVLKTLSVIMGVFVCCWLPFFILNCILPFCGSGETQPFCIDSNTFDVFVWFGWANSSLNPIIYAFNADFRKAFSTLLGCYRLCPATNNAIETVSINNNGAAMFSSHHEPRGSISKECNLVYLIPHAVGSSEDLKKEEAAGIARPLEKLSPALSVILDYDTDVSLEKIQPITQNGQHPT
# DRD3 antagonist = blocks the human D3 dopamine receptor. D3R cells, DiscoveRx beta-arrestin luminescence, antagonist mode; stronger effect = lower value. 360,000 tested, 2.5% active. AID 652054. max response, negative = inhibition, %; in the data active = max response below about -50%; inconclusive = no clear call, values can overlap the other calls; also: % is scaled to controls: 0 for no effect and ±100 for the full control effect
#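 Cells expressing the human receptor were seeded at 1500 cells/well, incubated overnight at 37 degrees C in 5% CO2, then exposed to library compounds with dopamine controls for 90 minutes at 37 degrees C before luminescent detection.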
# D1 agonist = activates the human D1 dopamine receptor; 360,000 tested, 1% active; P21728; HEK293 T-REx D1 cells, calcium flux, agonist mode; activation, % at 2 µM; in the data active = activation above about 30%; also: 0% is about no effect
#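 Tetracycline-induced HEK293 TREx D1 cells, force-coupled to calcium signalling, were dye-loaded with a no-wash calcium kit. Compound was pin-added after a 10 s baseline. Fluorescence was read kinetically at 1 cycle/s for 180 s, with calcium rises flagged as agonism.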
# D1 antag = blocks dopamine activation of the human D1 receptor; P21728; 360,000 tested, 3.2% active; AID 504652; activity change, negative = inhibition, % at 10 µM; HEK293 TREx D1 cells, calcium flux, dopamine EC80; stronger effect = lower value; in the data active = activity change below about -30%; also: % is scaled to controls: 0 for no effect and ±100 for the full control effect
#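 HEK293 T-REx cells expressing inducible, force-coupled D1 receptor; no-wash Ca dye, 30–90 min RT. Cmpd → 180 s read at 1 Hz → EC80 DA → 180 s read.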
# * = called active by the depositor; ? = inconclusive; . = no result given; ! = a repeat was not active. In the library only some 6% were active in any assay of this set; here they are far more common.
SMILES,D3 ag,D1 potentiator,DRD3 antagonist,D1 agonist,D1 antag
Cc1[nH]c(C)c(S(=O)(=O)Nc2cccc(Cl)c2C)c1C(=O)N1CCCCC1,-5,-5,-51*,1,-4
CNc1ccc(C(=O)OCC(=O)Nc2ccnn2C(C)C)cc1[N+](=O)[O-],5,-6,2,3,-42*
COc1ccc(CCNC(=O)CCc2cn(Cc3ccccc3Cl)c3ccccc23)c(OC)c1,-15,-2,.,4,-36*
COc1cccc2cc(C(=O)N(Cc3cccs3)CC3CCCO3)c(=O)oc12 (configuration not stated),7,-4,-2,1,-38*
COc1cc(Cl)c(C)cc1NC(=O)C(OC(=O)CNC(=O)c1ccccc1)c1ccccc1 (configuration not stated),.,-6,.,11,-5
O=C(NC1CC1)c1sc2ccccc2c1Cl,3,-4,3,1,-2
Cc1c(Cl)cccc1NC(=O)Nc1ccc2snnc2c1,-4,-4,.,39*,-29
COc1ccccc1N1CCN(C(CNC(=O)C(=O)NCc2ccc(F)cc2)c2cccnc2)CC1 (configuration not stated),3,-3,.,33*,-2
O=C(Cn1c2ccccc2c2nc3n(c(=O)c21)CCS3)Nc1ccccc1C(F)(F)F,-5,-3,-17,5,-1
CCOc1ccc(NC(=O)CSc2oc(-c3ccc(C)cc3)nc2S(=O)(=O)c2ccc(C)cc2)cc1,6,0,.,44*,15
CCN(CC)CCNC(=O)c1ccc(NC(=O)c2ccc(-n3cncn3)c([N+](=O)[O-])c2)cc1,7,.,-1,.,.
CCCN(C(=O)c1cc2ccc3cccnc3c2[nH]1)c1ccc(F)cc1,-12,4,.,5,-9
CCc1nnc(NS(=O)(=O)c2ccc(NC(=O)/C=C/c3ccccc3Cl)cc2)s1,2,-1,10,1,7
C=CCc1ccccc1OCC(O)CNC(C)C (configuration not stated),-58,-5,-60*,4,-36*
O=C(COc1ccc(-n2cnnn2)cc1)NC1CCCCC1,-7,-5,-65*,0,-28
O=S(=O)(NCCc1nnc2ccc(SCc3cccc(Cl)c3)nn12)c1ccccc1,3,-2,.,2,-15
Cc1ccc([C@H]2C[C@@H](n3cc(COC(=O)c4ccccc4)nn3)[C@H](O)CN2C(=O)C2CCCCC2)cc1,-7,.,-17,.,.
Cc1ccc(CNCc2ccccc2Cl)cc1,-13,5,-67*,5,5
CCOC(=O)N1CCN(CCC(=O)c2ccc(OC)cc2)CC1,1,6,0,-2,-35*
Cc1ccc(C(=O)NC(=S)NNC(=O)COc2ccccc2C)cc1,-2,2,?,31*,3
CC(C)c1ccc(OCc2ccc(C(=O)N(C)C)o2)cc1,4,-3,0,10,-32*
CCCCc1cc(=O)oc2cc(OC(C)C(=O)NCC3CCC(C(=O)O)CC3)c(Cl)cc12 (configuration not stated),-6,-5,-58*,1,-3
COc1ccc(NC(=O)C[C@H]2C(=O)N(CCc3ccccc3)C[C@@H]2Cc2ccccc2)cc1,2,.,2,.,.
Cc1ccc(-n2[nH]c(C)c(C=Nc3ccc(Br)cn3)c2=O)cc1,0,-8,7,2,-33*
CCOc1ccc(C(=O)NCCN2CCCC2)cc1,-10,-1,-58*,2,11
COc1cccc(CNS(=O)(=O)c2ccc(-c3cc(C(F)(F)F)on3)s2)c1,0,-5,.,17,-16
O=C(Cn1cnc2ccccc2c1=O)c1ccccc1,11,1,-24,1,-7
Cc1ccccc1NC(=O)c1ccc(N(Cc2ccccc2)S(C)(=O)=O)cc1,-12,0,.,9,-12
